# In PubChem BioAssay:
# A number with no mark means an inactive call. The source made the active and inactive calls.
# Molecular target: NADPH oxidase 2 (Homo sapiens) (UniProt P04839)
# Experiment: NOX2-dependent H2O2 signal modulators, primary screen, NOX inhibitor project, cell-based, HEK293-NOX2, PMA-stimulated, Amplex Red fluorescence (AID 1159); note: test concentration not given here
# Conditions: 45 min, higher = more signal, called active from +8 up or from −8 down
# NADPH oxidase 2 (Homo sapiens), sequence (P04839 whole entry, looked up): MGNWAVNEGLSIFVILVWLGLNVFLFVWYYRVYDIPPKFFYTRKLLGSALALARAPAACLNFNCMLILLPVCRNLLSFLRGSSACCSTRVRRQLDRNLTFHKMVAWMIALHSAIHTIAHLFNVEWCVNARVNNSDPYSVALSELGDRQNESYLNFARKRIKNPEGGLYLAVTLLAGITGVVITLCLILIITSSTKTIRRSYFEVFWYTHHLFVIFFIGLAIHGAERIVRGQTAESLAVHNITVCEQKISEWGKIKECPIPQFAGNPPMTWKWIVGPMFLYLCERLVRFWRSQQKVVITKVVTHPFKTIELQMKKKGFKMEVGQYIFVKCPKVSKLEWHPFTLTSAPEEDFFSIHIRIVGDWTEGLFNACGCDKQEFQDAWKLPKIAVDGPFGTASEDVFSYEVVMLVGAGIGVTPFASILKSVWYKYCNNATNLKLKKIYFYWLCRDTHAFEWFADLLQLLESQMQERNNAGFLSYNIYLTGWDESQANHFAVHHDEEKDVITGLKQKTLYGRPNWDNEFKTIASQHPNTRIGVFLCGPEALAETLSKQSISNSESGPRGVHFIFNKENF
row,Structure (SMILES),z-score
1,COc1ccc([Si](C)(C)[C@H]2[C@H](CCO)O[C@@]3(C(=O)N(Cc4cccc(N5C(=O)COc6ccccc65)c4)c4ccccc43)[C@@H]2C)cc1,-1.26
2,CC(C)(C)OC(=O)CC[C@@]1(C(=O)NCc2ccccc2)N=C(c2ccc(OCCCO)cc2)O[C@@H]1c1ccccc1N=[N+]=[N-],-1.8
3,CN(C)CCCNC(=O)[C@@]1(c2ccc([N+](=O)[O-])cc2)CC(=O)N(CC23CC4CC(CC(C4)C2)C3)[C@@H]1c1ccc(CO)cc1I,-10.3 (active)
4,C=C[C@@H](OC)[C@H](OC(=O)Nc1ccc(SC)cc1)c1ccc(O)c(F)c1,-2.6
5,CCC(CC)C(O)C1C=CC2C(=O)N(c3ccccc3)C(=O)C2N1Nc1ccc(C(C)C)cc1 (stereo unspecified),-0.743
6,COC(=O)[C@@]1(Cc2ccc(F)cc2)[C@H]2c3cc(C(=O)N(C)C)n(CCc4ccc(O)c(OC)c4)c3C[C@H]2CN1C(=O)c1ccccc1,-0.0241
7,CC(C)[Si](C#CCCCC#N)(O[C@H](c1ccccc1)c1cn([C@H](CO)Cc2ccccc2)nn1)C(C)C,-0.777
8,Cc1cc(C)c(C(O)C2C=CC3C(=O)NC(=O)C3N2Nc2ccc(Cl)cc2Cl)c(C)c1 (stereo unspecified),0.614
9,CCOc1cc(C(O)C2C=CC3C(=O)N(C)C(=O)C3N2Nc2ccccc2)ccc1O (stereo unspecified),-1.4
10,O=C1O[C@H](c2ccccc2)[C@H](c2ccccc2)N2[C@H]1[C@@H](C(=O)Nc1nc3ccccc3s1)[C@]1(C(=O)Nc3ccc(C#CCCO)cc31)[C@H]2c1ccc(O)cc1,1.08
11,CC(C)OC(=O)C=C1C[C@@H](c2ccc(C(F)(F)F)cc2)O[C@@H](c2ccc(C(F)(F)F)cc2)O1,0.283
12,CN(C)C(=O)[C@]1(CCS(=O)(=O)c2ccccc2)N=C(c2ccc(OCCCO)cc2)O[C@@H]1c1ccccc1N=[N+]=[N-],0.502
13,C=CCOC(=O)[C@H]1[C@@H]2C(=O)O[C@@H](c3ccccc3)[C@@H](c3ccccc3)N2[C@@H](c2ccc(OCCOC(=O)[C@H]3C[C@H]4C(=O)N[C@@H](CCCCNC(C)=O)C(=O)N4[C@H]3c3ccc(O)cc3)cc2)[C@]12C(=O)Nc1ccccc12,1.89
14,CC(CO)N1C(=O)[C@@H]2[C@H]3C(=O)OCC=C[C@H]3OC23C=CCN(Cc2ccccc2)C(=O)[C@@H]13 (stereo partly specified),0.991
15,COCCOC(=O)N1C(=O)[C@@]2(c3cc(C#Cc4ccc(OC)cc4)ccc31)[C@H](C(=O)Nc1nc3ccccc3s1)[C@H]1C(=O)O[C@H](c3ccccc3)[C@H](c3ccccc3)N1[C@@H]2c1ccc(O)cc1,1.49
16,O=C1OCCC=C[C@H]2OC34C=CCN(Cn5nnc6ccccc65)C(=O)[C@H]3N(CCCCCCO)C(=O)[C@@H]4C12 (stereo partly specified),0.94
17,CN(C)C(=O)[C@@]1(CCS(=O)(=O)c2ccccc2)N=C(c2ccc(OCCCO)cc2)O[C@H]1c1ccccc1,0.441
18,CCCCN1CC=CC23O[C@@H]4/C=C\CCC(C)OC(=O)C4[C@H]2C(=O)N(C(CO)C(C)C)[C@@H]3C1=O (stereo partly specified),1.4
19,COC(=O)[C@H](Cc1ccccc1)N1CC(/C=C/C2CC2)=C[C@H]1[C@H](O)Cc1ccccc1,-4.7
20,CCCCCCc1nc(C2CC2)cc2c1[Si](C(C)C)(C(C)C)OC2,-6.34
21,Cc1ccc(S[C@]2(C(=O)NCC(F)(F)F)CC(=O)N(C3CCCCC3)[C@@H]2c2ccc(CO)cc2I)cc1,1.04
22,CCCC[C@@H]1C[C@H]1[C@@H](NC(=O)Cc1ccccc1)c1ccc(-c2ccccc2)cc1,-1.35
23,COC(=O)[C@@]1(Cc2ccc(OC)cc2)[C@H]2c3cc(C(=O)N(C)C)n(Cc4ccc(Cl)c(C(F)(F)F)c4)c3C[C@H]2CN1C(=O)c1ccccc1,1.19
24,C=C(C)C1CCC(C(O)C2C=CC3C(=O)N(C)C(=O)C3N2N2CCCCC2)CC1 (stereo unspecified),-0.128
25,COCCOC(=O)N1C(=O)[C@@]2(c3cc(C#CCNC(N)=O)ccc31)[C@H](C(=O)N1CCc3cc(OC)c(OC)cc3C1)[C@H]1C(=O)O[C@H](c3ccccc3)[C@H](c3ccccc3)N1[C@@H]2c1ccccc1OCCO,1.58
26,O=C1OCCC/C=C\[C@H]2OC34C=CCN(CCN5CCOCC5)C(=O)[C@H]3N(CCCCCCO)C(=O)[C@@H]4C12 (stereo partly specified),0.752
